Laboratory results: PubChem BioAssay (NCATS)
The source made the active and inactive calls. The call rests on the fitted dose curve; in most records, active means well fitted curve in the direction sought with a large enough effect; inconclusive means small, poorly fitted or top-dose-only effect, or another doubt; inactive means no such curve, though single readings can be large; an effect the other way counts as inactive or inconclusive.

Tests used:
[1] = molecular target: Alpha-galactosidase (Coffea arabica) (UniProt Q42656); assay: Counterscreen for Glucocerebrosidase Inhibitors: qHTS Assay for Coffee Bean alpha-Galactosidase at pH 4.5 (AID 957); conditions: purified coffee bean alpha-galactosidase, fluorogenic substrate; series mostly up to 76.9 µM
How it was run: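 Quantitative HTS of compounds (0.7 nM to 77 uM) against coffee bean alpha-galactosidase at pH 4.5, measuring 4-methylumbelliferone fluorescence released from 80 uM substrate.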

[2] = molecular target: Alpha-galactosidase (Coffea arabica) (UniProt Q42656); assay: Counterscreen for Glucocerebrosidase Inhibitors: qHTS Assay for Coffee Bean alpha-Galactosidase at pH 5.9 (AID 998); conditions: coffee bean alpha-galactosidase enzyme assay; series mostly up to 76.9 µM
How it was run: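 In 50 mM citric acid pH 5.9 with 0.005% Tween-20, coffee bean enzyme hydrolyses 80 uM 4-MU alpha-D-galactopyranoside over 20 min at RT. Activity is normalized to controls; AC50 comes from Hill-modelled concentration-response data.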

Alpha-galactosidase (Coffea arabica), sequence (Q42656 whole entry, looked up): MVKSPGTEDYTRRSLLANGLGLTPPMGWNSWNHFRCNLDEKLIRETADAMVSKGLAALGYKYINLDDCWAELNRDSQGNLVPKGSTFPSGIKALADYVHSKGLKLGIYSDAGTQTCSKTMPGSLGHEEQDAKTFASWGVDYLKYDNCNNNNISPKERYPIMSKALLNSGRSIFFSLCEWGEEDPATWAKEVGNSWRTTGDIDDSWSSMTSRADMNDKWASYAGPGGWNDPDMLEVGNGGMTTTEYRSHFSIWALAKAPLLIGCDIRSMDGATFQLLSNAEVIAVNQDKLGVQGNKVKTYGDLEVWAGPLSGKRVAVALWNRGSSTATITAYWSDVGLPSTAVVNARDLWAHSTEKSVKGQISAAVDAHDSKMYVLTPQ

Row | SMILES | outcome [1] | outcome [2]
1 | CC(=O)OCC1=C(C(=O)O)N2C(=O)[C@@H](NC(=O)Cc3cccs3)[C@@H]2SC1 | inactive | inactive
2 | CCCCCCCCCCCCCCCCCC(=O)NC[C@@H](COP(=O)([O-])OCC[N+](C)(C)C)OCC | inactive | inactive
3 | O=C(O)[C@@H]1CCCN[C@H]1C(=O)O | inactive | inactive
4 | CCN(Cc1ccncc1)C(=O)[C@@H](CO)c1ccccc1 | inactive | inactive
5 | CN1CC[C@@]2(CCN3CCc4c(oc5ccccc45)[C@@H]3C2)N(C)C1=O | inactive | inactive
6 | CCN(CC)CC#CCOC(=O)[C@@](O)(c1ccccc1)C1CCCCC1 | inactive | inactive
7 | COc1cccc2c1[C@@H]1CN(CCCCn3c(=O)[nH]c4c(sc5ncc(-c6ccccc6)nc54)c3=O)C[C@H]1CO2 | inactive | inactive
8 | CC1(C)CCC(NC(=O)[C@H](N)CCC(=O)O)CC1 | inactive | inactive
9 | C[C@@H]1C[C@@H]2[C@H]3CCC4=CC(=O)C=C[C@]4(C)[C@]3(F)[C@@H](O)C[C@@]2(C)[C@@]1(O)C(=O)CO | inactive | inactive
10 | O=C1[C@@H]2C=CC=CC2=NC(=S)N1CCN1CCC(=C(c2ccc(F)cc2)c2ccc(F)cc2)CC1 | inactive | inactive
11 | Cc1cccc(/C=C\c2ccccc2)n1 | inactive | inactive
12 | C[C@@H]1CNCCN1S(=O)(=O)c1cccc2cnccc12 | inactive | inactive
13 | CC(C)C[C@H](NC(=O)[C@@H](O)[C@@H](N)Cc1ccccc1)C(=O)O | inactive | inactive
14 | CC[C@]1(O)C[C@H]2CN(CCc3c([nH]c4ccccc34)[C@](C(=O)OC)(c3cc4c(cc3OC)N(C=O)[C@H]3[C@@](O)(C(=O)OC)[C@H](OC(C)=O)[C@@]5(CC)C=CCN6CC[C@]43[C@H]65)C2)C1 | inactive | inactive
15 | C=CCN1CCc2cc(O)c(O)cc2[C@H](c2ccccc2)C1 | inactive | inactive
16 | NC(=O)c1ncn([C@@H]2O[C@@H](CO)[C@@H](O)[C@H]2O)c1O | inactive | inactive
17 | C[C@H](Oc1ccc(Oc2cnc3ccc(Cl)cc3n2)cc1)C(=O)O | inactive | inactive
18 | CC1CCN(CC[C@@H]2CCCN2S(=O)(=O)c2cccc(O)c2)CC1 | inactive | inactive
19 | FC(F)(F)c1cc(CO[C@@H]2CCCN[C@H]2c2ccccc2)cc(C(F)(F)F)c1 | inactive | inactive
20 | C[C@@H]1c2cccc(O)c2C(O)=C2C(=O)[C@@]3(O)C(O)=C(C(N)=O)C(=O)[C@@H](N(C)C)[C@@H]3[C@@H](O)[C@@H]21 | inactive | inactive
21 | CCCCC#Cc1nc(N)c2ncn([C@@H]3O[C@@H](C(=O)NCC)[C@H](O)[C@@H]3O)c2n1 | inactive | inactive
22 | Oc1ccc([C@@H]2CNCc3sccc32)cc1O | inactive | inactive
23 | C=C1C(=O)O[C@@H]2[C@@H]1CC/C(C)=C\CC[C@@]1(C)O[C@H]21 | inactive | inactive
24 | Oc1ccc(/C=C\c2cc(O)cc(O)c2)cc1 | inactive | inactive
25 | OC[C@@H]1O[C@H](O)[C@@H](Cl)[C@H](O)[C@@H]1O | inactive | inactive
26 | O=C1NC(O)=NC1(c1ccccc1)c1ccccc1 | inactive | inactive

Row | SMILES | outcome [1] | outcome [2]
27 | CC(N)=NCCC[C@H](N)C(=O)O | inactive | inactive
28 | CN(C)C/C=C(\c1ccc(Br)cc1)c1cccnc1 | inactive | inactive
29 | N#C[C@@H](Cc1ccc(O)c(O)c1)C(=O)N1CCc2ccccc21 | inactive | inactive
30 | C[C@@H](CN1c2ccccc2Sc2ccccc21)N(C)C | inactive | inactive
31 | C[C@H](N)C(=O)OC(C)(C)Cc1ccc(Cl)cc1 | inactive | inactive
32 | NC(=NCc1ccc(Cl)c(Cl)c1)NC(=O)c1nc(Cl)c(N)nc1N | inactive | inactive
33 | COc1cc(=O)n(C)c2c(OC[C@@H](O)C(C)(C)O)cccc12 | inactive | inactive
34 | Cc1cccc([C@@H]2CN(C)CCc3c2cc(O)c(O)c3Cl)c1 | inactive | inactive
35 | CN1C(=O)CC[C@@H]1c1cccnc1 | inactive | inactive
36 | CN(C)CCCO[C@H]1[C@H]([C@H](O)CO)O[C@H]2OC(C)(C)O[C@@H]21 | inactive | inactive
37 | NS(=O)(=O)c1cc2c(cc1Cl)N[C@@H]([C@@H]1C[C@@H]3C=C[C@H]1C3)NS2(=O)=O | inactive | inactive
38 | CC#CCOC(=O)c1c(C)nc2sc3c(c2c1N)CC[C@@H](O)C3 | inactive | inactive
39 | C[C@@H]1COc2c(N3CCN(C)CC3)c(F)cc3c(=O)c(C(=O)O)cn1c23 | inactive | inactive
40 | NC[C@@H]1O[C@@H](O[C@H]2[C@@H](O)[C@H](O[C@@H]3[C@H](O)[C@H](N)C[C@H](N)[C@H]3O[C@@H]3O[C@@H](CO)[C@H](O)[C@H](O)[C@@H]3N)O[C@H]2CO)[C@H](N)[C@H](O)[C@@H]1O | inactive | inactive
41 | C[C@@H](COc1ccc(/C=C\c2ccccc2)cc1)[N+](C)(C)C | inactive | inactive
42 | COC(=O)[C@H]1[C@H]2C[C@H]3c4[nH]c5ccccc5c4CCN3C[C@@H]2CC[C@@H]1O | inactive | inactive
43 | C#C[C@]1(O)CC[C@H]2[C@H]3CCC4=Cc5oncc5C[C@]4(C)[C@@H]3CC[C@]21C | inactive | inactive
44 | CCOC(=O)[C@@]12C[C@@H]1/C(=N/O)c1ccccc1O2 | inactive | inactive
45 | CC(C)(Oc1ccc([C@@H]2CC2(Cl)Cl)cc1)C(=O)O | inactive | inactive
46 | CC[C@]1(C)CC(=O)NC1=O | inactive | inactive
47 | O=C(NC[C@H]1CCCCN1)c1cc(OCC(F)(F)F)ccc1OCC(F)(F)F | inactive | inactive
48 | O=S(=O)(NCCNC/C=C\c1ccc(Br)cc1)c1cccc2cnccc12 | inactive | inactive
49 | C[C@@H](C(=O)O)c1ccc(C[C@@H]2CCCC2=O)cc1 | inactive | inactive
50 | NC(=S)NCCC[C@@H](N)C(=O)O | inactive | inactive
51 | N[C@]1(C(=O)O)CCc2cc(C(=O)O)ccc21 | inactive | inactive
52 | C=C/C(C)=C/[C@]1(C)SC(=O)C(C)=C1O | inactive | inactive
